Assay [1] is described as follows: small molecules captured by biotinylated probe aFSTL3 – biochemical, small-molecule microarray, fluorescence 635/667, stem cell growth factor project, primary screen (AID 1064).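 Also: measures binding of the biotinylated anti-FSTL3 antibody to printed compounds.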 The settings on record: higher = more signal.
Assay [2] can be described thus: binders from COS7 lysate, DM2A8 probe, primary screen, torsin A project, cell lysate, small-molecule microarray, fluorescence 635/667 (AID 1065). Particulars: higher = more signal, COS7 lysate expressing mutant human TOR1A.
Assay [3] can be described thus: small molecules captured by biotinylated probe aFGF2 – biochemical, small-molecule microarray, fluorescence 635/667, stem cell growth factor project, primary screen (AID 1067).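 Also: measures binding of biotinylated aFGF2 protein to printed compounds on slides; z-score merges feature fluorescence and signal-to-noise across triplicate slides.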 Particulars: higher = more signal.
Assay [4] can be described thus: small molecules captured by biotinylated probe aFGF10 – biochemical, small-molecule microarray, fluorescence 635/667, stem cell growth factor project, primary screen (AID 1071).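 Also: score merges 667 nm spot intensity and signal to noise from triplicate slides.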 Particulars: higher = more signal.
The target of assay [5] is Neurogenic locus notch homolog protein 2 (Homo sapiens) (UniProt Q04721). Description: small molecules binding Notch2 protein – biochemical, small-molecule microarray, 635 nm fluorescence, stem cell growth factors, primary screen (AID 1073). The settings on record: higher = more signal.
For assay [6], the target named is Pro-neuregulin-1, membrane-bound isoform (Homo sapiens) (UniProt Q02297). Description: small molecules binding neuregulin-1 protein – biochemical, small-molecule microarray, fluorescence 635/667, psychiatric disease protein project, primary screen (AID 1075).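 Also: score combines 667 nm spot fluorescence with signal to noise.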 The settings on record: NRG1 binding, 635 nm fluorescence, higher = more signal.
Pro-neuregulin-1, membrane-bound isoform (Homo sapiens), sequence (Q02297 whole entry, looked up, the tested form may be a part, canonical isoform): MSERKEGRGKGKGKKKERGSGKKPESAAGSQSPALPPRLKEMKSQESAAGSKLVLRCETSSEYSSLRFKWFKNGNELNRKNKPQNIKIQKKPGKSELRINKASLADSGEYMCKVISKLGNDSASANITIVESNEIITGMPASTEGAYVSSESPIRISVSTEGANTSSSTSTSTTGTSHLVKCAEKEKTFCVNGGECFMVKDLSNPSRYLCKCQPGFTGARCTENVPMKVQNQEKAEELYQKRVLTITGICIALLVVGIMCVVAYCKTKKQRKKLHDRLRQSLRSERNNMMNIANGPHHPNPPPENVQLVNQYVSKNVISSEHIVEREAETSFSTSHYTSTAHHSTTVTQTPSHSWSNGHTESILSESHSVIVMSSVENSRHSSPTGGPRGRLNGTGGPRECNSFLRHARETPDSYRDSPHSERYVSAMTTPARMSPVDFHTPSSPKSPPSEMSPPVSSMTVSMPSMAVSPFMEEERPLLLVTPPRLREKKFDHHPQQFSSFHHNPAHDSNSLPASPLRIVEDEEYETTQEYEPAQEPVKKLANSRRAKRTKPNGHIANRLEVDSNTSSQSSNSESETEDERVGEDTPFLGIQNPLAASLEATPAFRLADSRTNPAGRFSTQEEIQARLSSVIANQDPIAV
The test system of assay [7] is Neuregulin-1 EGF-like domain. Description: small molecules binding NRG1 EGF domain – biochemical, small-molecule microarray, 635 nm fluorescence, primary screen (AID 1081).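 Also: binding of the protein to compounds printed on small-molecule microarray slides.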 The settings on record: higher = more signal.
Assay [8] can be described thus: FRG1 expression reporter modulators in myotubes – cell-based, C2C12 myotubes, firefly/Renilla luciferase, luminescence, FRG1 inhibition for FSHD, primary screen (AID 1084). Particulars: FRG1 promoter luciferase, higher = more signal, called active from +8 up or from −8 down.
Assay [9] is described as follows: small molecules captured by biotinylated probe aFST – biochemical, small-molecule microarray, fluorescence 635/667, stem cell growth factor project, primary screen (AID 1086).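 Also: score merges 667 nm fluorescence with signal-to-noise of each printed compound spot.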 The settings on record: higher = more signal.
Assay [10] in a line: binders of probe aHhip on microarray, primary screen, stem cell growth factor project, biochemical, small-molecule microarray, fluorescence 635/667 (AID 1087).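 Also: score merges spot fluorescence at 667nm with spot signal to noise ratio.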 The settings on record: higher = more signal.
Assay [11] has as its system PRMT1 (protein arginine N-methyltransferase 1). Description: small molecules binding arginine methyltransferase PRMT1 – biochemical, small-molecule microarray, 635 nm fluorescence, primary screen (AID 1088).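 Also: binding of Prmt1 protein to compounds spotted on small-molecule microarray slides.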 The settings on record: higher = more signal.
Assay [12] is described as follows: growth effects on S. cerevisiae YJM789 – YJM789 clinical isolate, OD600, 24 h, basal, primary screen (AID 1089).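 Also: growth of clinical yeast isolate S. cerevisiae YJM 789 seeded 1000 cells per well; test concentration not given here.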 The settings on record: higher = more signal, called active from +8 up or from −8 down.
A short description of assay [13]: S. pombe growth modifiers, basal conditions – strain 972, OD600, 24 h, no modulator, primary screen (AID 1090).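 Also: basal condition with compound alone and no growth modifier present; test concentration not given here.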 The settings on record: S. pombe 972 growth, higher = more signal, called active from +8 up or from −8 down.
The nature of assay [14]: budding yeast growth modifiers under rapamycin – strain BY4716, OD600, 96 h, primary screen (AID 1091). Also: test concentration not given here. The settings on record: S. cerevisiae BY4716 + rapamycin, higher = more signal, called active from +8 up or from −8 down.
The target in assay [15] is Torsin-1A-interacting protein 2 (Homo sapiens) (UniProt Q8NFQ8). Description: small molecules binding lysate-expressed LULL1 – cell lysate, human LULL1 lysate, 635/667 nm fluorescence, primary screen (AID 1092).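 Also: probe is lysate of COS7 cells overexpressing human LULL1; score merges per-feature 667 nm fluorescence with signal-to-noise.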 Particulars: small-molecule microarray, hLULL1 lysate binding, 635 nm fluorescence; higher = more signal.
Torsin-1A-interacting protein 2 (Homo sapiens), sequence (Q8NFQ8 whole entry, looked up): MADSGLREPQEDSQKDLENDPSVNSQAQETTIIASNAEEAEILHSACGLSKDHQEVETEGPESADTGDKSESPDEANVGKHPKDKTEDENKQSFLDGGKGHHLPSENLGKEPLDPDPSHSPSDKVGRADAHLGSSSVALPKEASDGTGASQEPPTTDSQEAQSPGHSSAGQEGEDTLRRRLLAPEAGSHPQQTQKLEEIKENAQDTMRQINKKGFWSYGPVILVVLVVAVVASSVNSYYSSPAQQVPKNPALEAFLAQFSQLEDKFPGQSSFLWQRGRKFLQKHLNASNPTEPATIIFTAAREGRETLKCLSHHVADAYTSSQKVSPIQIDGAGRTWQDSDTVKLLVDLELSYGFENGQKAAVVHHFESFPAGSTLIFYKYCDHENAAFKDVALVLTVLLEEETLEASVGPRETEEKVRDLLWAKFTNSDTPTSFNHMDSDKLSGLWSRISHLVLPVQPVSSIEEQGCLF
Assay [16] is described as follows: optical density change of DRC41 E. coli – strain DRC41, OD650, 24 h, E. coli filamentation project, primary screen (AID 1093).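 Also: MC1000 strain lacking acrAB efflux and sulA so SOS filamentation is blocked; test concentration not given here.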 The settings on record: E. coli DRC41 growth, higher = more signal, called active from +8 up or from −8 down.
The nature of assay [17]: probe aLefty2 binding to arrayed compounds – biochemical, biotinylated probe, 635/667 nm fluorescence, primary screen (AID 1094).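 Also: score merges spot fluorescence near 667 nm with spot signal-to-noise ratio.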 Particulars: small-molecule microarray, higher = more signal.
Assay [18] relates to Noggin (protein binding on small-molecule microarray). Description: small molecules binding Noggin protein – biochemical, 635/667 nm fluorescence, primary screen (AID 1095).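 Also: score merges 667 nm feature fluorescence with signal to noise over triplicate slides.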 Particulars: 635 nm fluorescence, higher = more signal.
The target of assay [19] is Neurogenic locus notch homolog protein 3 (Homo sapiens) (UniProt Q9UM47). Description: small molecules binding NOTCH3 protein – biochemical, 635/667 nm fluorescence, primary screen (AID 1096). The settings on record: small-molecule microarray, 635 nm fluorescence, higher = more signal.
Neurogenic locus notch homolog protein 3 (Homo sapiens), sequence (Q9UM47 whole entry, looked up): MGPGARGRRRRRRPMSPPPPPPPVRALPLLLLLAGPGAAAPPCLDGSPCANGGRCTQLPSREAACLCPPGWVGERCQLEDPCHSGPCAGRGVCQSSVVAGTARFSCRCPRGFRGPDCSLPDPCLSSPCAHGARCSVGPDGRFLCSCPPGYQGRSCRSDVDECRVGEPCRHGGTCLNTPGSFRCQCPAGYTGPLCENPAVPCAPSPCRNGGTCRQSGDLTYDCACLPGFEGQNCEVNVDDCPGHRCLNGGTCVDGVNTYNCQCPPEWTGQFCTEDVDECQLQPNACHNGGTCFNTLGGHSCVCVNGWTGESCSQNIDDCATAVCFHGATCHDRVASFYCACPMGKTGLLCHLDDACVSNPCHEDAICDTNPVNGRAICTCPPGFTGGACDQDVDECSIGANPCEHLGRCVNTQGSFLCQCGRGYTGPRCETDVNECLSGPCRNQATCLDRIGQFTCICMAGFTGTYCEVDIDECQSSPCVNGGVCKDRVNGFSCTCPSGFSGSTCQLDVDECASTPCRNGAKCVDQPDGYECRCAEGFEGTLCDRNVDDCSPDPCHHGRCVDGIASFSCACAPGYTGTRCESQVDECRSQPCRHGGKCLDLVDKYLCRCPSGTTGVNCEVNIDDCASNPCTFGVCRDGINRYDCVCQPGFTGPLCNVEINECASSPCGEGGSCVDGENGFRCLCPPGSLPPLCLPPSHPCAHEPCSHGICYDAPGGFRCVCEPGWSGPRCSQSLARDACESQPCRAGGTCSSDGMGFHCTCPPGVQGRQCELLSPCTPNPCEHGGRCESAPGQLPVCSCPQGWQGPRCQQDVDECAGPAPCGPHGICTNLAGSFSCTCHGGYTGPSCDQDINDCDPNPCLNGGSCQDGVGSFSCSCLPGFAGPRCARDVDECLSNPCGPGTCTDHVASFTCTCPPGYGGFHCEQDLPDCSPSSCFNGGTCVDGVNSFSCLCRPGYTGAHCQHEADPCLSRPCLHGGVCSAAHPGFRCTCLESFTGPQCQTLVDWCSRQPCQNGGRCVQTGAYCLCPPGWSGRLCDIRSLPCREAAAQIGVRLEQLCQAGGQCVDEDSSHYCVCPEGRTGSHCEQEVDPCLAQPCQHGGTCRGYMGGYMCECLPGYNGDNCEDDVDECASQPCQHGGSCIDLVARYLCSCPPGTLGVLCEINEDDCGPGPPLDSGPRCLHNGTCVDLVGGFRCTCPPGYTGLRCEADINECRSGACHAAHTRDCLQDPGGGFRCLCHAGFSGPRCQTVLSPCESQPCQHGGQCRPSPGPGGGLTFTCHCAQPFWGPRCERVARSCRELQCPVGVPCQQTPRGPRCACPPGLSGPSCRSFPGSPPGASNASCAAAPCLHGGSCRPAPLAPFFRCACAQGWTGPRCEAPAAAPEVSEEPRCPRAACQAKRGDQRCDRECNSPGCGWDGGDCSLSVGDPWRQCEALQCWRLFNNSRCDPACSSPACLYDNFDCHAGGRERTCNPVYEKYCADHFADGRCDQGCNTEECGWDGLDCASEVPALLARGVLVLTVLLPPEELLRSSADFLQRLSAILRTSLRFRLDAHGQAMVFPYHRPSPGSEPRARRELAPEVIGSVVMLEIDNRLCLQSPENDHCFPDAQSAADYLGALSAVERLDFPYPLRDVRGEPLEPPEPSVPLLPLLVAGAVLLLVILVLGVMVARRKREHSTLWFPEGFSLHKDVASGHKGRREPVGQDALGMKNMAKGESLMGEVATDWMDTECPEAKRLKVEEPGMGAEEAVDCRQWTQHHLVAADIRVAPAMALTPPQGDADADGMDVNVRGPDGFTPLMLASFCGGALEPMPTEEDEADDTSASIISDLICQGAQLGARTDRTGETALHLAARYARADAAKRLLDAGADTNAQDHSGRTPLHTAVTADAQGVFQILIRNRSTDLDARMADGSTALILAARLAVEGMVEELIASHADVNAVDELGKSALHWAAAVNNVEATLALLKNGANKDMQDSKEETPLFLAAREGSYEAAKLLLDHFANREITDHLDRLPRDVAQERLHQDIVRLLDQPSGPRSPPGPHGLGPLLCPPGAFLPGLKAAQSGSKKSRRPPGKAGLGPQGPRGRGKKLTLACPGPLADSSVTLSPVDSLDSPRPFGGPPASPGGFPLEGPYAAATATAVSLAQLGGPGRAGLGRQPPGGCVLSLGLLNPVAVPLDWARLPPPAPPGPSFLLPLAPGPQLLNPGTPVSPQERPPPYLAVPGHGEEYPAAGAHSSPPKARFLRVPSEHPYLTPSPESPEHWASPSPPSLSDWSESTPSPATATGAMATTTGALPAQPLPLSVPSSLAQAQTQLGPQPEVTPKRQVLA
Assay [20] is described as follows: probe aEGFR binding to arrayed compounds – biochemical, biotinylated probe, 635/667 nm fluorescence, primary screen (AID 1097).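 Also: probe is a biotinylated anti-EGFR antibody binding compounds printed on slides; score combines fluorescence near 667 nm and signal to noise of each spot.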 Particulars: small-molecule microarray, higher = more signal.

Calls of active or inactive are those of the source.

As to `COC(=O)C[C@@H]1C[C@H](C)[C@]2(O1)C(=O)N(Cc1ccccc1)c1ccc(NC(C)=O)cc12`, the composite z-score in assay [1] was -0.589; in assay [2], 0.108; in [3], -0.144; in [4], 0.315; in [5], 0.381; in assay [6], -0.12. Besides, the composite z-score in assay [7] is 0.443; in assay [9] it was -0.0507; in [10], 0.0012; in assay [11], -0.509; in [15] it was 0.053; in assay [17], -0.166. Moreover, the composite z-score in [18] was 0.571; in assay [19], 0.107; in assay [20] it was -0.111. Also, the z-score in [8] is 0.74 (inactive); in assay [12], 0.498 (inactive); in assay [13], -1.1 (inactive); in assay [14] it was 0.134 (inactive); in [16], 0.827 (inactive).

Consider `CC(C)C(=C=CC[C@@H](O)c1ccccc1OCCO)C[C@@H](O)c1ccccn1`, for which the composite z-score is -0.438 in assay [1]; -0.0682 in assay [2]; -0.153 in assay [3]; 0.477 in assay [4]; 0.0623 in [5]; 0.0795 in assay [6]. Further, the composite z-score in assay [7] is 1.19; in assay [9], 0.272; in assay [10], 0.176; in assay [11], 0.439; in [15] it was 2.67; in assay [17], -0.126. The composite z-score in [18] is 0.538; in assay [19] it was 0.878; in [20], -0.099. Besides, the z-score is -0.306 (inactive) in assay [8]; 2.46 (inactive) in assay [12]; -0.18 (inactive) in assay [13]; -1.1 (inactive) in assay [14]; -0.0287 (inactive) in assay [16].

Turning to `Cc1ccc(S[C@]2(C(=O)O)CC(=O)N(C3Cc4ccccc4C3)[C@@H]2c2ccc(CO)cc2I)cc1`, the composite z-score in assay [1] is 1.43; in assay [2], -0.269; in [3], -0.0692; in [4], 0.117; in assay [5], -0.634; in assay [6], 0.899. Further, the composite z-score in assay [7] is 0.78; in assay [9] it was -0.154; in [10] it was -0.0581; in [11] it was 0.46; in assay [15] it was 2.32; in assay [17] it was 0.125. Also, the composite z-score in [18] was -1.02; in assay [19], -0.891; in [20], -0.132. Further, the z-score in assay [8] was 0.788 (inactive); in assay [12], -1.47 (inactive); in assay [13], -1.01 (inactive); in assay [14] it was 1.6 (inactive); in assay [16], -0.263 (inactive).

In the case of `Cc1cc(C)cc(N2C(=O)CS(=O)(=O)C2c2cccc([N+](=O)[O-])c2)c1` (stereo not given), the composite z-score was found to be 0.228 in assay [1]; 0.661 in assay [2]; 0.245 in [3]; 0.366 in [4]; 1.17 in assay [5]; 1.63 in assay [6]. Further, the composite z-score came to 1.04 in [7]; 1.18 in assay [9]; 1.53 in [10]; 1.13 in assay [11]; 2.13 in assay [15]; 0.788 in assay [17]. Moreover, the composite z-score in assay [18] was 0.0104; in assay [19], 0.726; in assay [20], 0.477. Further, the z-score in [8] was -1.47 (inactive); in [12], -0.703 (inactive); in assay [13], -1.22 (inactive); in assay [14] it was -0.522 (inactive); in [16], -0.268 (inactive).
